Sampled rows, rich in hits. Any-hit rate of the full collection: about 2.8%.
FXN GAA850 act = activators of GAA850 frataxin (FXN) promoter. HEK293 lucGAA850 FXN promoter luciferase reporter, 24 h; percent of 10 µM SAHA response. activation, % at 6 µM. AID 540364. 360,000 compounds, 0.56% hits;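 active = activation above the average of all compounds screened plus 3 SD, cutoff fixed separately per campaign, cut at about 7.5% in these data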;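 also: 0% = DMSO wells and 100% = 10 µM SAHA wells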
esBAF inh = inhibitors of esBAF chromatin remodeling in mouse ES cells. Bmi1-luciferase knock-in reporter, 24 h; 100% = twice the neutral-well signal. reporter increase, % at 12.5 µM. 350,000 compounds, 2% hits. AID 602393; in the data active = activation above about 40%; inconclusive = no clear call, values can overlap the other calls;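 also: 0% = median of the plate's neutral control wells and 100% = double that signal; a rise in the Bmi1 reporter signal indicates esBAF inhibition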
MITF act = MITF TRPM1 promoter activation in melanoma cells; 300,000 compounds, 0.75% hits; SK-MEL-5 TRPM1-promoter luciferase, 24 h; % of positive control, neutral wells = 0; activation, % at 12.5 µM;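 active = mean activation of at least 80% with every replicate also reaching 80%; inconclusive = mean reaches 80% but some replicate falls short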;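 also: 0% = neutral control wells and 100% = parthenolide positive control wells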
Wnt act = activators of Wnt/beta-catenin signaling; Wnt/beta-catenin reporter cell assay, activator, plate reader; activation, % at 9.35 µM; 300,000 compounds, 1.2% hits; AID 743398; in the data active = activation above about 30%, passing the limit was not always enough; inconclusive = no clear call, values can overlap the other calls;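 also: 0% = neutral control wells and 100% = positive control wells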
* hit, by the source's call; ? = inconclusive; · = no result shown.

SMILES	FXN GAA850 act	esBAF inh	MITF act	Wnt act
COc1ccc(NC(=O)Nc2ccc3c(c2)C(=O)N([C@H](C)CO)C[C@H](C)[C@@H](CN(C)C(=O)C2CCCCC2)OCCCC[C@H](C)O3)cc1	·	-0.2	·	·
Cc1ccc(NC(=O)O/N=C/c2ccc(N(C)C)cc2)cc1	2.9	55.7*	52.8	11.4
CN(c1ccc(O)cc1)S(=O)(=O)c1ccc2ccccc2c1	3.1	57.7*	33.0	0.2
COc1cccc(-c2nc(-c3ccccn3)no2)c1OC	0.5	42.5*	84.3*	59.8*
Cc1ccc(NC(=O)CCCc2ccccc2)nc1	5.7	?	?	-0.1
CC(=O)Nc1nonc1NC(=O)c1ccc(C(C)(C)C)cc1	4.5	32.3	·	55.0*
COc1ccc(NC(=O)N(C)C[C@H]2Oc3ccc(NC(=O)Cn4cnnn4)cc3C(=O)N([C@H](C)CO)C[C@H]2C)cc1	·	-2.1	·	·
COc1ccccc1C(=O)Nc1cc2cc(Br)ccc2oc1=O	0.8	26.6*	-2.3	-15.5
Cc1nc2nc(N)nc(OCc3ccccc3)c2nc1C	0.3	·	·	49.8*
Cc1cc(C)c(C#N)c(N2CCSCC2)n1	0.7	-8.2	13.7	61.5*
O=C(N[C@@H]1CC[C@H](CC(=O)N2CCc3ccccc3C2)O[C@@H]1CO)C1CCC1	·	-4.6	·	·
O=C(Cn1c(=O)n(Cc2ccco2)c(=O)c2ccccc21)Nc1cccc(Cl)c1	4.2	6.8	13.1	-6.3
COc1cccc(-c2ccc3c(c2)[C@@H]2[C@@H](CCN2C(=O)Nc2ccccc2OC)[C@@H](CO)N3C)c1	·	8.8	·	·
Cc1ccc(CSc2n[nH]c(N)n2)cc1	4.6	23.1	23.1	1.0
O=C(NCCc1ccc(F)cc1)c1cccc(NC(=O)c2ccccc2)c1	1.5	64.6*	18.0	4.6
COc1ccc(/C=C2\CCn3c2nc2ccccc2c3=O)cc1OC	5.7	42.8*	93.9*	·
COc1cccc(/C=C2\SC(N3CCCC(C)C3)=NC2=O)c1OC (centres undefined)	4.2	72.6*	65.2	3.0
COc1ccc(N2CCN(c3cnc4ccccc4n3)CC2)cc1	4.5	52.5*	96.6*	9.7
C[C@@H]1CN([C@@H](C)CO)S(=O)(=O)c2ccc(C#CC3CC3)cc2O[C@@H]1CN(C)C(=O)c1cnccn1	·	-0.8	·	·
COC(=O)c1sc(NC(=O)c2ccoc2C)nc1C	-1.1	48.9*	·	9.8
COc1cccc(NC(=O)c2ccc(OC(F)(F)F)cc2)c1	2.9	71.7*	107.2*	37.1*
COc1ccc(-c2ccc(C(=O)Nc3ccc(Cl)cc3)c3occc23)c(C)c1	-0.3	79.8*	·	4.7
CC(C)C#Cc1cnc2c(c1)C(=O)N([C@H](C)CO)C[C@@H](C)[C@@H](CN(C)C(=O)Nc1ccccc1)O2	·	3.5	·	·
COc1ccc2nc(SCC(=O)C(C)(C)C)[nH]c2c1	3.1	·	51.1	41.1*
O=C(O)c1ccccc1Nc1ccccc1C(=O)O	0.0	-12.2	-16.4	-1.0
SMILES	FXN GAA850 act	esBAF inh	MITF act	Wnt act
COc1cccc(C(=O)Nc2cccc3cccnc23)c1OC	3.4	43.0*	25.3	·
CC(=O)N1N=C(c2ccccc2)CC1c1ccc(F)cc1 (centres undefined)	1.7	-2.1	·	-0.7
CC(=O)N(C)C[C@@H]1Oc2ncc(C#Cc3ccncc3)cc2C(=O)N([C@@H](C)CO)C[C@H]1C	·	-2.7	·	·
O=C(Nc1nc2ccccc2s1)c1cc2c(s1)-c1ccccc1OC2	1.8	?	55.3	14.5
O=C1/C(=C/N(C(=O)c2ccco2)c2ccc(Br)cc2)Sc2ccccc21	-1.4	48.4*	37.6	·
Cc1nc2c3cnn(-c4ccc(C)c(C)c4)c3ncn2n1	2.4	·	87.2*	·
Cc1noc(C)c1S(=O)(=O)Nc1ccc2c(c1)C(=O)N([C@H](C)CO)C[C@H](C)[C@H](CN(C)C(=O)Cc1ccccc1)OCCCC[C@H](C)O2	·	16.0	·	·
C[C@@H]1CN([C@@H](C)CO)C(=O)c2cc(/C=C/c3ccccc3)cnc2O[C@H]1CN(C)Cc1cccnc1	·	-2.0	·	·
COC(=O)c1ccc(CN2C(=O)NC(Cc3c[nH]c4ccccc34)C2=O)cc1 (centres undefined)	2.6	46.2*	54.6	3.9
C[C@H](CO)N1C[C@H](C)[C@H](CN(C)C(=O)Cc2ccccn2)Oc2ncc(C#CC3CC3)cc2C1=O	·	-1.6	·	·
Cc1cccc(-c2nc(CN3CCN(Cc4cccc(F)c4)CC3)c(C)o2)c1	0.9	0.0	4.8	49.4*
Cc1ccnc(Nc2nc(-c3ccc(O)cc3)cs2)c1	3.4	49.8*	59.8	16.7

Source: PubChem BioAssay
